Most compounds without a hit are left out; they make up all but 2.4% or so of the library.
D2 ag-1 – agonists of human D2 dopamine receptor (beta-arrestin) | DiscoveRx PathHunter D2 beta-arrestin, luminescence, 90 min; 100% = 57 uM dopamine signal | P14416 | AID 624465 | activation, % (test concentration not listed) | 360,000 compounds, 0.084% hits; in the data active = activation above about 40%; inconclusive = between about 15% and that limit
Target sequence (P14416 whole entry, looked up): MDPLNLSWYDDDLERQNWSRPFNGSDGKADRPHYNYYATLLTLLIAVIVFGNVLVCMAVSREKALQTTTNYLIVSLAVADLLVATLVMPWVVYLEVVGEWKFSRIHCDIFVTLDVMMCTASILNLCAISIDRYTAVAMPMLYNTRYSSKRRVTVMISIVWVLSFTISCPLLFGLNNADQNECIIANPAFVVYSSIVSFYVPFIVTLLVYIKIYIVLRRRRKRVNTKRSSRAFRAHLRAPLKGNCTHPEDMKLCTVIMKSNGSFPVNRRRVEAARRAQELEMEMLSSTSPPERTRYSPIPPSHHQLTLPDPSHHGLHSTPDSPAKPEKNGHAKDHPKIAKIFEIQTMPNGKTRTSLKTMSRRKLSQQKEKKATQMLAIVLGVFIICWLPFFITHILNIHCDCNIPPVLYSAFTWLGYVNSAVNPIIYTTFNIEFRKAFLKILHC
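Agonist mode: compounds alone added to overnight-plated D2 PathHunter cells for 90 min at 37 C, with 57 uM final dopamine (EC100) defining full response. Beta-arrestin recruitment detected by chemiluminescent reagent, read after 1 h at ambient temperature.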
D2 PAM-1 – potentiates the human D2 dopamine receptor allosterically; P14416; 360,000 compounds, 0.23% hits; potentiation, % (concentration not given with the values); DiscoveRx D2 beta-arrestin cells, luminescence, 90 min; 100% = 57 uM dopamine signal; AID 624464; in the data active = potentiation above about 50%; inconclusive = mostly about 30% to 49%
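D2 cells co-treated with compound plus 50 nM dopamine (EC20) for 90 min at 37 deg C to detect potentiation. Beta-arrestin recruitment was read as enzyme-fragment luminescence after 1 h at ambient temperature. Full response was set by 57 uM dopamine.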
D2 ag-2 – agonists of human D2 dopamine receptor. HEK293 T-REx D2 cells, calcium flux agonist mode. activation, % at 2 µM. 340,000 compounds, 0.53% hits;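 active = activation over 3 SD above normal in the single-dose calcium agonist read, cut at about 30% in these data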
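Agonism scored from kinetic calcium signal (1 read/sec, 180 s) following compound pin transfer, after a 10 s baseline. Cells: HEK293 Trex line expressing inducible D2 receptor coupled to calcium, dye-loaded after overnight culture at 30 C.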
D2 PAM-2 – positive allosteric modulators of human D2 dopamine receptor. 340,000 compounds, 0.34% hits. P14416. HEK293 T-REx D2, calcium flux, EC20 dopamine potentiation. potentiation, % at 10 µM. AID 485347;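 active = potentiation over 3 SD above the plate norm, cut at about 30% in these data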
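Tetracycline-induced HEK293 T-REx cells force-coupled to calcium signalling expressed D2; compounds were pin-added after a 10 s baseline, read kinetically 180 s, then an EC20 dopamine challenge followed with a further 180 s calcium read.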
D2 antag – antagonizes the human D2 dopamine receptor; 340,000 compounds, 2% hits; AID 485344; inhibition, % at 10 µM; HEK293 TREx D2 cells, calcium flux, dopamine EC80; in the data active = inhibition above about 30%; inactive = below that, where a call was filed
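Read-out: kinetic calcium fluorescence (1 cycle/s) in inducible HEK293 T-REx D2 cells after an EC80 dopamine addition that followed 180 s compound preincubation. Loss of the dopamine response indicates antagonism.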
A number is an active result; ! = a repeat was not active.

How did COc1ccc(Cl)cc1NS(=O)(=O)c1cccc(C(=O)NCC(c2ccco2)N(C)C)c1 (stereo not given) do in these assays?
D2 ag-1: inactive; D2 PAM-1: inactive; D2 ag-2: inactive; D2 PAM-2: inactive; D2 antag: 60.4

How did CN(C(=O)COC(=O)c1cc(F)c(F)cc1Cl)c1ccccc1 do in these assays?
D2 ag-1: inactive; D2 PAM-1: inactive; D2 ag-2: inactive; D2 PAM-2: inactive; D2 antag: 32

Results for Cc1ccc(-n2c(CNc3ccc(F)cc3)nnc2SCC(=O)N2CCCC2)cc1 ?
D2 ag-1: inactive; D2 PAM-1: inactive; D2 ag-2: inactive; D2 PAM-2: inactive; D2 antag: 30

What do the screens show for `N/C(=N\OC(=O)c1cccs1)c1cccnc1`?
D2 ag-1: inconclusive; D2 PAM-1: inconclusive; D2 ag-2: inactive; D2 PAM-2: inactive; D2 antag: inactive

Results for O=C(Nc1cccc(F)c1)Nc1c[nH]c(=O)[nH]c1=O ?
D2 ag-1: inactive; D2 PAM-1: inactive; D2 ag-2: inactive; D2 PAM-2: inactive; D2 antag: inactive

What do the screens show for `Cn1c(CN2CCN(c3ccc(Cl)cc3)CC2)nc2ccccc21`?
D2 ag-1: inactive; D2 PAM-1: inactive; D2 ag-2: inactive; D2 PAM-2: inactive; D2 antag: inactive

How did C=CCN1C(c2ccc(OCC)cc2)=CS/C1=C(\C#N)c1nnc2n1CCCCC2 do in these assays?
D2 ag-1: inactive; D2 PAM-1: inactive; D2 ag-2: inactive; D2 PAM-2: 45; D2 antag: inactive

What do the screens show for `CC(=O)c1ccc(NC(=O)CSc2nc(-c3ccc(C)cc3)nc3c2c(=O)n(C)c(=O)n3C)cc1`?
D2 ag-2: inactive; D2 PAM-2: inactive

How did CC1(c2nnc(Cc3ccccc3)o2)CC(c2cccnc2)=NO1 (stereo not given) do in these assays?
D2 ag-1: inactive; D2 PAM-1: inactive

Results for CN(C)c1ccc(S(=O)(=O)NCC(=O)NCCC2=CCCCC2)cc1[N+](=O)[O-] ?
D2 ag-1: inactive; D2 PAM-1: inactive; D2 ag-2: inactive; D2 PAM-2: inactive; D2 antag: 31

Results for Cc1ccc(C)c(Cn2c(CO)nc3ccccc32)c1 ?
D2 ag-1: inactive; D2 PAM-1: inactive; D2 ag-2: inactive; D2 PAM-2: inactive; D2 antag: inactive

How did Oc1cc2c(cc1CN1CCc3ccccc3C1)OCO2 do in these assays?
D2 ag-1: inactive; D2 PAM-1: inactive; D2 ag-2: inactive; D2 PAM-2: inactive; D2 antag: 32.6

How did COc1ccccc1C(=O)Nc1nc2ccccc2[nH]1 do in these assays?
D2 ag-1: inactive; D2 PAM-1: inactive; D2 ag-2: inactive; D2 PAM-2: inactive; D2 antag: inactive

Results for CCCS(=O)(=O)N1CCC(C(=O)NCCN2CCC(Cc3ccccc3)CC2)CC1 ?
D2 ag-1: inactive; D2 PAM-1: inactive; D2 ag-2: 38; D2 PAM-2: inactive; D2 antag: 34

Results for Cc1ncc(C(=O)O)c(C(=O)O)c1N ?
D2 ag-1: inactive; D2 PAM-1: inactive; D2 ag-2: inactive; D2 PAM-2: 35; D2 antag: inactive

What do the screens show for `O=C(NCc1ccco1)c1cccc(C(F)(F)F)c1`?
D2 ag-1: inactive; D2 PAM-1: inactive; D2 ag-2: inactive; D2 PAM-2: inactive; D2 antag: inactive

Results for CN(C)CCNC(=O)CN1C(=O)COc2ccc(C(C)(C)C)cc21 ?
D2 ag-1: inactive; D2 PAM-1: inactive; D2 ag-2: inactive; D2 PAM-2: inactive; D2 antag: 36

What do the screens show for `O=C(Nc1cccc(S(=O)(=O)N2CCOCC2)c1)c1ccc(N2CCCC2=O)cc1`?
D2 ag-1: inactive; D2 PAM-1: inactive; D2 ag-2: inactive; D2 PAM-2: inactive; D2 antag: inactive

Results for Cc1nc(COc2ccc(C(=O)NCc3ccccc3CN3CCCCC3)cc2)cs1 ?
D2 ag-1: inactive; D2 PAM-1: inactive; D2 ag-2: inactive; D2 PAM-2: inactive; D2 antag: inactive

How did O=C(COC(=O)c1ccc([N+](=O)[O-])o1)c1ccccc1 do in these assays?
D2 ag-1: inactive; D2 PAM-1: 65.5; D2 ag-2: inactive; D2 PAM-2: inactive; D2 antag: inactive

Results for CCc1nc2c(c(=O)c3ccccc3n2C)c(=O)n1C1CCCCCC1 ?
D2 ag-1: inactive; D2 PAM-1: inactive; D2 ag-2: 58.5; D2 PAM-2: inactive; D2 antag: inactive

Results for Cc1ccc2nc(-c3ccc(NC(=O)COc4ccc(Br)cc4Br)cc3)sc2c1 ?
D2 PAM-2: inactive

What do the screens show for `CCOc1ccccc1N(C)C(=O)Cn1cnc2sc(C)c(S(=O)(=O)N3CCC(C)CC3)c2c1=O`?
D2 ag-2: inactive

How did COC(=O)c1cc(C(=O)OCC(=O)NCc2cccs2)cc([N+](=O)[O-])c1 do in these assays?
D2 ag-1: inconclusive; D2 PAM-1: inactive; D2 ag-2: inactive; D2 PAM-2: inactive; D2 antag: inactive

Results for COc1cccc(O)c1CN1CCC(Oc2ccc(C(=O)NCc3ccccn3)cc2)CC1 ?
D2 ag-1: inactive; D2 PAM-1: inactive; D2 ag-2: inactive; D2 PAM-2: inactive; D2 antag: inactive

Results for O=C(CCNC(=O)C1CCN(S(=O)(=O)c2ccc(F)cc2)CC1)NCc1ccccn1 ?
D2 ag-1: inactive; D2 PAM-1: inactive

How did CC(C)C(=O)NCCSc1c[nH]c2ccccc12 do in these assays?
D2 ag-1: inactive; D2 PAM-1: inactive; D2 ag-2: inactive; D2 PAM-2: inactive; D2 antag: 31

Results for COc1cccc(CN(C)C(=O)CNC(=O)c2cccs2)c1OC ?
D2 ag-1: inactive; D2 PAM-1: inactive; D2 ag-2: inactive; D2 PAM-2: inactive; D2 antag: 38

What do the screens show for `CC(=O)c1ccc(N2CCN(C(=O)CCS(=O)(=O)c3ccc4c(c3)oc(=O)n4C)CC2)cc1`?
D2 PAM-2: inactive

What do the screens show for `COc1ccc(N2CCN(Cc3nc(N)nc(Nc4ccccc4OC)n3)CC2)cc1`?
D2 ag-1: inactive; D2 PAM-1: inactive; D2 ag-2: inactive; D2 PAM-2: inactive; D2 antag: inactive

Results for CC1(C)Cc2c(sc3nc[nH]c(=O)c23)CO1 ?
D2 ag-1: inactive; D2 PAM-1: inactive; D2 ag-2: inactive; D2 PAM-2: inactive; D2 antag: inactive

Results for COc1ccc(NC(=O)C2CCN(S(=O)(=O)c3ccc4c(c3)CCCC(=O)N4)CC2)cc1Cl ?
D2 ag-2: inactive; D2 PAM-2: inactive

Results for CCCN1C(=O)c2cccc3c(N4CCCCC4)ccc(c23)C1=O ?
D2 ag-1: inactive; D2 PAM-1: inactive; D2 ag-2: inactive; D2 PAM-2: inactive; D2 antag: inactive

High-throughput results deposited in PubChem by National Center for Advancing Translational Sciences (NCATS).
